{
  "source": "PubChem BioAssay (NCI)",
  "note": "Compounds without any hit were thinned out: in the full panel of roughly 83,000, 20% have a hit.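 The test compound was applied at a single concentration to cells in 96-well plates for 48 hours, and percent growth was recorded.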 A number with no mark means an inactive call. Active and inactive are the calls of the source. How the source made its calls: active means growth percent below 10; inactive means the rest.",
  "data": [
    {"system": "HL-60(TB) leukemia", "assay": "NCI-60 one-dose screen, 48 h (100 = growth as untreated, 0 = no growth, -100 = all killed)", "conditions": "10 µM unless noted", "values": [
      {"smiles": "CC(C)OC(=O)c1ccc2n1CCCc1cnc(Nc3ccccc3)nc1-2", "growth": "79.1%"},
      {"smiles": "COc1cccc(-c2nn(-c3ccccc3)cc2-c2ccnc(N3CCOCC3)c2)c1", "growth": "44.9%"},
      {"smiles": "COc1cc(/C=C/c2nnc(-c3cc(-c4ccccc4)n[nH]3)o2)cc(OC)c1OC", "growth": "75.1%"},
      {"smiles": "COc1cc(OC)c(C(=O)/C=C/c2cccc(C(F)(F)F)c2)c(OC)c1", "growth": "-26.6% (active)"},
      {"smiles": "O=C(COc1cccc(/C=C2/Oc3ccccc3C2=O)c1)Nc1nccs1", "growth": "-72.9% (active)"},
      {"smiles": "CC[C@@H](C(=O)[C@@H](C)[C@@H](O)[C@H](C)[C@@H]1O[C@@H]([C@@H](CC)C(=O)O)CC[C@@H]1C)C1O[C@]2(C=CC(=O)[C@]3(CC[C@@](C)([C@H]4CC[C@](O)(CC)[C@H](C)O4)O3)O2)[C@H](C)C[C@@H]1C", "note": "(stereo partly drawn)", "growth": "-32.7% (active)"},
      {"smiles": "COc1ccc(/C=C/C(c2cc(OC)c(OC)c(OC)c2)n2cncn2)cc1O", "note": "(stereo not drawn)", "growth": "-36.3% (active)"},
      {"smiles": "O=CNc1ccc2c(c1)Cc1cccc(NC=O)c1-2", "growth": "70.6%"},
      {"smiles": "O=c1ccn(C2CC=C(CO)O2)c(=O)[nH]1", "note": "(stereo not drawn)", "growth": "91.9%"},
      {"smiles": "CC(C)OCC1CO1", "note": "(stereo not drawn)", "growth": "103%"},
      {"smiles": "COc1cc(/C=N/O)nc(-c2ccccn2)c1", "growth": "-13.5% (active)"},
      {"smiles": "CCOP1(=O)CC(C)=C(Cl)C(P(=O)(O)O)C1", "note": "(stereo not drawn)", "growth": "11.5%"},
      {"smiles": "COc1cc2c(c(OC)c1OC)-c1ccc(N=NC(N)=S)c(=O)cc1[C@@H](NC(C)=O)CC2", "growth": "-17.7% (active)"},
      {"smiles": "COc1cc(C2CC(c3ccc(Nc4nc(Nc5ccc(F)cc5)nc(Nc5ccc(Cl)cc5)n4)cc3)=NN2C(C)=O)cc(OC)c1OC", "note": "(stereo not drawn)", "growth": "35.2%"},
      {"smiles": "C#CCOc1cccc(Nc2ncc3ncn(C4CCN(C(=O)CCl)C4)c3n2)c1", "note": "(stereo not drawn)", "growth": "-29% [6.25 µM] (active)"},
      {"smiles": "COc1cccc(/C=C/C(=O)c2cc3c(N)c(C(=O)Nc4cccc(Cl)c4C)sc3nc2C)c1", "growth": "0.771% (active)"},
      {"smiles": "COC(=O)c1c(C)nc(C)c2c1C(=O)C(Br)=C(NCCCCO)C2=O", "growth": "24.1%"},
      {"smiles": "CNCCCn1c2c(c3ccc([N+](=O)[O-])cc3c1=O)C(=O)c1cc(OC)cnc1-2", "growth": "-32.3% (active)"},
      {"smiles": "COc1ccc(/C=C/C(=O)OCC(=O)NNC(=O)c2ccccc2)cc1OC", "growth": "72.2%"},
      {"smiles": "CCOC(=O)c1c(O)c2cc(-c3ccccc3)nc(OCC)c2c(=O)n1C", "growth": "156%"},
      {"smiles": "NS(=O)(=O)N(c1cc(C(F)(F)F)cc(C(F)(F)F)c1)C1CCN(Cc2ccc(F)cc2)CC1", "growth": "26.3%"},
      {"smiles": "COc1ccc(-c2cc(-c3cccnc3)nc3sc4c(N)c(C(C)=O)c(-c5ccccc5)nc4c23)cc1OC", "growth": "78%"},
      {"smiles": "Cc1ccc(C(NC(=O)c2ccccc2)c2ccc3cccnc3c2O)cc1", "note": "(stereo not drawn)", "growth": "-21% (active)"}
    ]}
  ]
}
